High-throughput results from PubChem.
HepG2 tox: counter-screen for TGF-b inhibitors: cytotoxicity in HepG2 cells | HepG2 CAGA-GFP viability, ATP luminescence, 18 h | Potency, µM (top dose mostly 46.1 µM), without a hit: at the top dose activity change, negative = cytotoxicity, most hits filed as cytotoxic | 410,000 compounds, 0.76% hits | AID 588856
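CellTiter-Glo luminescence gave cytotoxicity after 18 hours at 37 degrees C. The cells were HepG2 CAGA-GFP in 1% FBS DMEM, stimulated with 500 pg/mL TGF-beta after compound addition. %Activity was normalised to no-cell wells (complete cell-killing) and DMSO (no toxicity), and curves were fitted and classified.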
VP16 counter: Gal4-VP16 reporter inhibition counter-screen | Potency, µM (series often up to 53.6 µM), without a hit: top-dose activity, negative = inhibition, actives largely listed as inhibitors | 310,000 compounds, 3.5% hits | Drosophila S2 Gal4-VP16 UAS-luciferase, luminescence, 20 h;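 note: Gal4-VP16 expression switched on by copper sulfate through the metallothionein promoter; % is set by controls: 0 for no effect and ±100 for the full control effect; nearly all actives have a fitted effect of over 50% in size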
ATXN2 expr inh: ATXN2 expression inhibition. Potency, µM (top dose mostly 57 µM), for the others: at the highest dose activity change, negative = inhibition, most hits filed as inhibitors. HEK-293 ATXN2-luciferase reporter, luminescence, 24 h. 360,000 compounds, 0.72% hits; note: % is set by controls: 0 for no effect and ±100 for the full control effect; nearly all actives have a fitted effect of over 55% in size
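qHTS (up to 57 uM final) was run with 24 h compound exposure of reporter cells at 37 °C. Each well was multiplexed: SteadyGlo luminescence measured ATXN2-luciferase expression after a fluorogenic Gly-Phe-AFC viability readout (25 uM final).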
TGFb inhibitor: blocks TGF-b signaling; Potency, µM (titrated, usually from 46.1 µM), without a hit: at the top dose activity, negative = inhibition, most hits filed as inhibitors; 410,000 compounds, 1.2% hits; HepG2 CAGA-GFP TGF-b/SMAD3 reporter, GFP fluorescence, 18 h; TGF-beta stimulated, 500 pg/mL final; note: % is set by controls: 0 for no effect and ±100 for the full control effect; nearly all actives have a fitted effect of over 65% in size
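Cell-based qHTS in HEPG2 carrying a CAGA-GFP Smad reporter; compounds added before 500 pg/mL final TGF-beta, 18 h incubation at 37 degrees C, GFP fluorescence quantified per cell by imaging cytometry.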
ATXN viability: viability counter-screen for ATXN expression inhibitors. S2 cells (HEK-293 line with an ATXN2-luciferase reporter) viability, CellTiter-Fluor protease fluorescence, 24 h. 400,000 compounds, 0.49% hits. Potency, µM (doses to about 56.7 µM), actives largely listed as cytotoxic; note: nearly all actives have a fitted effect of over 40% in size
RORgamma inh: blocks mouse ROR gamma transcriptional activity; P51450; Potency, µM (doses to about 53.6 µM), inactives show top-dose activity change, negative = inhibition, hits mostly inhibitors; Drosophila S2 Gal4-RORgamma UAS-luciferase reporter, 20 h; 310,000 compounds, 5.4% hits; note: % is set by controls: 0 for no effect and ±100 for the full control effect; nearly all actives have a fitted effect of over 60% in size
Target sequence (P51450 whole entry, looked up, the tested form may be a part): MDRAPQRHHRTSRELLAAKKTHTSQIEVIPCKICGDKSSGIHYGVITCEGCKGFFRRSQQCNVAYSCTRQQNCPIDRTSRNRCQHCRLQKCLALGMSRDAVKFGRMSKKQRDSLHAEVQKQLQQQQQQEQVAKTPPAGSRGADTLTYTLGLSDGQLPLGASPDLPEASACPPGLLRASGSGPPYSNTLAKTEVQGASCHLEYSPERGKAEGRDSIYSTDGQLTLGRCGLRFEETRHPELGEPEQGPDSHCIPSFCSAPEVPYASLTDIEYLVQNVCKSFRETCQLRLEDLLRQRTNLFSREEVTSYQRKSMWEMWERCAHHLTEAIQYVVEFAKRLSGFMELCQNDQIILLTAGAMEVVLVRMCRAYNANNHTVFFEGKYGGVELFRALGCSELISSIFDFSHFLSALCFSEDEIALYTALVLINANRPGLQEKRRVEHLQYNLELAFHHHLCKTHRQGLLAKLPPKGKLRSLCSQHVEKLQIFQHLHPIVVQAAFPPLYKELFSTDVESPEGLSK
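Using a luciferase readout, inhibitors were identified by reduced reporter activity in Drosophila cells coexpressing a copper-inducible Gal4–ROR gamma fusion and UAS-driven Photinus luciferase, incubated 20 hr after 700 uM copper sulfate.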
An asterisk follows results filed as active; i = inactive; ? = inconclusive; / = no result given; ! = a repeat was not active; [ ] = dose if it differs, or a comment. Sampled rows, rich in hits. Any-hit rate of the full collection: about 6.3%. Calls come from the whole dose curve; as a rule, active = well fitted curve in the direction sought with a large enough effect; inconclusive = small, poorly fitted or top-dose-only effect, or another doubt; inactive = no such curve, though single readings can be large; an effect the other way counts as inactive or inconclusive. Potency is the fitted concentration of half-maximal effect.

SMILES	HepG2 tox	VP16 counter	ATXN2 expr inh	TGFb inhibitor	ATXN viability	RORgamma inh
Cc1cc(C(=O)COC(=O)c2cc(O)c3ccccc3c2O)c(C)n1CC1CCCO1 (configuration not stated)	-30%	-4%	-17%	14µM*	?	16µM*
CO[C@H]1[C@H](NC(=O)c2ccsc2)c2ccccc2C12CCN(Cc1cnn(C)c1C)CC2	/	/	/	/	i	/
Cc1noc2ncnc(NCc3cccc(Cl)c3)c12	-13%	/	-25%	-24%	i	/
O=C(Nc1cc(-c2nc3ccccc3o2)ccc1Cl)c1sc2c([N+](=O)[O-])cccc2c1Cl	19%	/	10%	14%	i	/
COc1ccc(NC(=S)Nc2cc(-c3ccccc3)[nH]n2)cc1Cl	-18%	2µM*	-21%	?	?	2.8µM*
COc1ccc([N+](=O)[O-])c(S(=O)(=O)c2ccccc2)n1	14µM*	5µM*	12µM*	3.2µM*	/	2.5µM*
Cn1cc(C(C[N+](=O)[O-])c2ccccc2)c2ccccc21 (configuration not stated)	-11%	3%	10%	?	i	?
CCCCn1c(=O)c2ccccc2n2c(=S)[nH]nc12	-1%	?	-20%	-7%	?	10µM*
COc1ccc(C(=O)CC(=O)C(=O)Nc2cc(OC)ccc2OC)cc1	1%	0%	-2%	8%	i	?
C=CC[n+]1c(-c2ccc(Cl)cc2Cl)csc1Nc1ccc(NC(C)=O)cc1	22µM*	-7%	?	?	?	?
COC(=O)c1ccc(NC(=S)N2CCN(Cc3cccc(C)c3)CC2)cc1	-1%	?	2%	-3%	i	11µM*
COc1ccccc1CNc1nc(NCCN2CCNC2=O)c2sccc2n1	-7%	/	0%	23%	?	/
O=C(Cn1sc2ccccc2c1=O)Nc1ccc(Br)cc1	-48%	/	-20%	?	?	/
Cc1ccc(-c2nc(CS(=O)CC(=O)N3CCN(c4cccc(Cl)c4)CC3)c(C)o2)cc1 (configuration not stated)	-13%	/	/	?	/	/
CCn1cc(C(=O)N2CCN(c3cccc(C)c3)C(C)C2)c(=O)c2cc(S(=O)(=O)N3CCOCC3)ccc21 (configuration not stated)	-48%	/	-4%	-22%	i	/
CCc1c(C)sc(NC(=O)c2cc(-c3ccc(OC)c(OC)c3)on2)c1C#N	1%	-11%	9%	9%	i	-14%
CC(C)c1nc(CN(C)C(=O)N[C@H](C(=O)N[C@@H](Cc2ccccc2)C[C@H](O)[C@H](Cc2ccccc2)NC(=O)OCc2cncs2)C(C)C)cs1	/	2%	27µM*!	/	?	?
O=C(O)c1c2c(nc3ccccc13)CCCC2	9%	/	/	-3%	/	/
O=C(C[n+]1csc2ccccc21)c1ccccc1	-56%	/	/	-23%	/	/
CC(CNS(=O)(=O)c1ccc(Cl)cc1)n1cncn1 (configuration not stated)	-6%	4%	0%	-1%	i	1%
Cc1ccc(OCC(=O)Nc2cccc(O)c2)cc1C	-7%	-11%	52%	-1%	i	-3%
CN1C(=O)c2cccc3c(S(=O)(=O)Nc4cccc(C(=O)O)c4)ccc1c23	-5%	/	0%	0%	i	/
Cc1ccc(/C=N/n2c(-c3cccnc3)n[nH]c2=S)o1	0%	-13%	-17%	20%	i	-39%
COc1ccc(C2NC(=S)NC3=C2CCCC3=C2SCCS2)cc1 (configuration not stated)	-51%	?	24%[11.3 µM]	-24%	i	10µM*
Cc1cc(C)cc(NC(=S)N2CCN(c3ncc(C(F)(F)F)cc3Cl)CC2)c1	-28%	-26%	-2%	-16%	i	3.5µM*
SMILES	HepG2 tox	VP16 counter	ATXN2 expr inh	TGFb inhibitor	ATXN viability	RORgamma inh
O=C(CSc1nnc(NC(=O)c2ccc3c(c2)OCO3)s1)NCc1ccco1	-11%	?	-14%	-7%	i	13µM*
Cc1ccc(CN2CCC(C(=O)Nc3cccc(-c4cccc(F)c4)c3)CC2)o1	-42%	10µM*	/	-27%	i	-24%
O=C(NCc1ccc(Cl)cc1)c1cc2ccc3cccnc3c2[nH]1	-17%	/	/	-4%	/	/
CCOC(=O)N1CCN(Cc2nc3cc(NC(=O)CC)ccc3n2C(C)C)CC1	-23%	/	/	8.9µM*	/	/
CC(=O)Nc1ccc(Sc2ccc([N+](=O)[O-])o2)cc1	20µM*	/	?	?	?	/
Cc1ccc(NC(=O)C(OC(=O)c2ccc(NC(N)=O)cc2)c2ccccc2)cc1Cl (configuration not stated)	13µM*	-20%	26%	?	i	-1%
O=C(NC(=S)N1CCc2ccccc21)c1ccccc1	-22%	0.5µM*	?	0%	i	0.56µM*
O=C(CCS(=O)(=O)c1cccc2nsnc12)Nc1ccc(F)cc1	-15%	/	-1%	?	i	/
COc1ccc(-c2cn[nH]c2-c2ccc(OCc3ccccc3F)cc2O)cc1OC	-88%	?	?	16µM*	?	?
O=C(Cn1c(=O)n(-c2ccccc2Cl)c(=O)c2sc3ccccc3c21)N1CCCC1	9%	/	-10%	7%	?	/
Cc1ccc(S(=O)(=O)N2CC3(O)CN(C(=O)OC(C)C)N(C(=O)OC(C)C)CC3(OC(=O)NCC3CCCCC3)C2)cc1 (configuration not stated)	-26%	/	?	?	14µM*	/
Cc1ccc(S(=O)(=O)NCC(NCc2ccc(F)cc2)c2ccccc2)cc1 (configuration not stated)	-6%	/	-3%	-4%	?	/
O=C(O)c1ccccc1Nc1ccccc1C(=O)O	-5%	-2%	-10%	8%	i	7%
Cc1onc(-c2ccccc2)c1C(=O)Nc1sc2c(c1C#N)CCC2	-19%	0%	?	-14%	i	17%
COc1ccccc1C/C(N)=N/OC(=O)/C=C/c1ccccc1	-8%	-26%	/	17%	i	5.6µM*
COc1ccc(C(=O)Nc2sc3c(c2C#N)CCN(C(C)=O)C3)cc1	-1%	-11%	7%	-9%	i	-18%
CCN1CCN(Cc2ccc(NC(=O)c3ccc(C)c(NC(=O)c4c[nH]c5cc(C(F)(F)F)ccc5c4=O)c3)cc2C(F)(F)F)CC1	16µM*!	11µM*	4µM*!	11µM*	7.1µM*	6.3µM*
Cn1c(=O)c2cc(S(=O)(=O)NC(Cc3ccccc3)C(=O)Nc3ccc(F)cc3)ccc2n(C)c1=O (configuration not stated)	-22%	/	-16%	-34%	i	/
CCOC(=O)c1ccc(NC(=O)c2ccc(C)c(S(=O)(=O)N3CCOCC3)c2)cc1	-45%	?	25µM*	-6%	28µM*	6%
COC(=O)c1ccccc1NC(=O)C1CC(c2ccccc2O)=NO1 (configuration not stated)	-18%	?	-8%	-6%	i	13µM*
COc1ccc(C2CC(c3ccc(OC)cc3)n3nc(NC(=O)c4ccco4)nc3N2)cc1 (configuration not stated)	-17%	16µM*	-4%	5%	?	6.3µM*
CC(=O)c1cccc(OCC(=O)c2cc(C)n(-c3cc(C)on3)c2C)c1	-28%	?	0%	13%	i	?
